Compound activity from PubChem BioAssay.
A selection: hits, their analogues and other compounds. The true share with any hit is near 10%.
Mm-Cpn inhibitor: Inhibitors of TCP-1 ring complex (TRiC) of Methanococcus maripaludis (MmCpn): qHTS; Potency, µM (highest dose often 76.9 µM), for inactives: at the highest dose activity, negative = inhibition, actives largely listed as inhibitors; purified Mm-Cpn ATPase, ADP Transcreener TR-FRET; hit rate 0.031% among 330,000; further: potency means the concentration at half of the fitted maximal effect; nearly all actives have a fitted effect of over 80% in size
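Quantitative HTS used 25 nM Mm-CPN and 10 uM ATP in magnesium/KCl Tris buffer, pH 7.4, with 1 mM DTT. Hydrolysis ran 30 min at 37°C; ADP was read by HTRF.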
VDR inhibitor: Inhibitors of the vitamin D receptor (VDR): qHTS. Vitamin D3 receptor (Homo sapiens), P11473. VDR-SRC2-3 peptide fluorescence polarization, 2 h. Potency, µM, inactives show max response, negative = inhibition, most hits filed as inhibitors. hit rate 0.93% among 400,000. AID 504847, 2011; further: potency means the concentration at half of the fitted maximal effect
Target sequence (P11473 whole entry, looked up): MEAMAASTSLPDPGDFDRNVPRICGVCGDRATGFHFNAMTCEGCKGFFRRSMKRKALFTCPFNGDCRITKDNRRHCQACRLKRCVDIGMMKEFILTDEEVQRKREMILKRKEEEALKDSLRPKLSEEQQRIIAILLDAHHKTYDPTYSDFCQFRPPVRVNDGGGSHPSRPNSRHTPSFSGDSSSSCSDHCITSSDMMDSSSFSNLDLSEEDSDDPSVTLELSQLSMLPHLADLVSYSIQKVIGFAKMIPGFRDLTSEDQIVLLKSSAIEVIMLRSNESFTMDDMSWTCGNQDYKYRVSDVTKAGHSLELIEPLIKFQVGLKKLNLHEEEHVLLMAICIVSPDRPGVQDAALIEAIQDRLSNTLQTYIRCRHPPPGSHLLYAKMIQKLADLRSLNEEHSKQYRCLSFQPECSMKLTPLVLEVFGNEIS
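Fluorescence polarization assay measuring small-molecule disruption of VDR binding to the coregulator peptide SRC2-3. Compounds were pin-transferred (23 nl) into the reagent mix and incubated 2 h at room temperature before reading.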
PLK1 PBD block: qHTS for Inhibitors of PLK1-PDB (polo-like kinase 1 - polo-box domain): Primary Screen. Potency, µM, inactives show max response, negative = inhibition, usual class: inhibitors. Plk1 PBD binding of FITC phosphopeptide, fluorescence polarization. AID 720504, 2013. hit rate 2.8% among 360,000. Serine/threonine-protein kinase PLK1 (Homo sapiens), P53350; further: potency means the concentration at half of the fitted maximal effect; series mostly up to about 57 µM; nearly all actives have a fitted effect of over 65% in size
CCT chaperon mod: High-Throughput Screening for Modulators of Cytosolic Chaperonin Activity; AID 651819, 2012; purified chaperonin ATPase assay, HTRF ADP detection, 30 min; hit rate 0.3% among 360,000; activity change, % (concentration not given with the values), hits read low; in the data active means activity change below about -30%
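ATPase activity: ADP formed was measured by HTRF Transcreener (665/615 nm ratio) after 30 min at 37 deg C with 10 uM ATP. Compounds screened at one 76 uM concentration against 40 or 20 nM TRiC in Tris pH 7.4/KCl/MgCl2/DTT buffer.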
Sfp inh: qHTS Assay for Inhibitors of Bacillus subtilis Sfp phosphopantetheinyl transferase (PPTase). Potency, µM, for the others: largest response in the series, negative = inhibition, most hits filed as inhibitors. Biochemical Sfp PPTase activity, qHTS. hit rate 3.5% among 310,000. 4'-phosphopantetheinyl transferase ffp (Bacillus subtilis), Q9F4F7;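 further: the enzyme is Sfp with the accession as filed and its product quenches rhodamine fluorescence; potency means the concentration at half of the fitted maximal effect; 0% = enzyme reaction without inhibitor and -100% = no enzyme wells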
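Fluorescence-quenching assay with 15 nM Sfp, 5 uM rhodamine-CoA and 12.5 uM BHQ-2-labelled ybbR peptide in pH 7.6 Hepes/MgCl2 buffer. Enzyme was pre-incubated with compound for 15 min at room temperature. Rate was taken from the 30-min fluorescence change (525/598 nm).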
G9a inh: qHTS Assay for Inhibitors of Histone Lysine Methyltransferase G9a. AID 504332, 2011. G9a H3K9 monomethylation, AlphaScreen, 2 h. hit rate 8.8% among 350,000. Potency, µM (highest dose often 102 µM), for the others: at the highest dose activity, negative = inhibition, most hits filed as inhibitors. Histone-lysine N-methyltransferase EHMT2 (Homo sapiens), Q96KQ7; further: potency means the concentration at half of the fitted maximal effect; nearly all actives have a fitted effect of over 75% in size
Target sequence (Q96KQ7 913-1193 limits assumed): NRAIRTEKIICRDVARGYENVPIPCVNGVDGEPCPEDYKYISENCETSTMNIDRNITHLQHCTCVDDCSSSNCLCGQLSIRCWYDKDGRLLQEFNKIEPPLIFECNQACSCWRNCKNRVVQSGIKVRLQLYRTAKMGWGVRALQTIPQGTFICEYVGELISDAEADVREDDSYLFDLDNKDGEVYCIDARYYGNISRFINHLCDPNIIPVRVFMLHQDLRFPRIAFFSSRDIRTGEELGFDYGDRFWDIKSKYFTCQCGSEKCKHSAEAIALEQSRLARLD
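Quantitative HTS format: methyltransferase activity on a biotin-tagged H3K9 peptide is measured by AlphaScreen, using a rabbit anti-monomethyl-H3K9 antibody with streptavidin donor and anti-IgG acceptor beads. Final levels are 20 nM enzyme, 500 nM peptide, 20 uM SAM; 2 h RT.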
The depositor's hits bear a star; ? = inconclusive; . = no result shown; ! = not active in a repeat; [ ] = dose if it differs, or a comment. Unless noted, the call rests on the fitted dose curve; in most records, active means well fitted curve in the direction sought with a large enough effect; inconclusive means small, poorly fitted or top-dose-only effect, or another doubt; inactive means no such curve, though single readings can be large; an effect the other way counts as inactive or inconclusive. Unless noted, on the % scale 0 is the no-effect control and ±100 the full control effect.

SMILES	Mm-Cpn inhibitor	VDR inhibitor	PLK1 PBD block	CCT chaperon mod	Sfp inh	G9a inh
COc1ccc(-c2nc3ccccc3nc2-c2ccc(OC)cc2)cc1	-4.1%	0.6%	-14.4%	-0.7	9.9%	379.5%
O=C1c2cc(Br)ccc2O[C@@H](c2ccc3c(c2)OCO3)[C@@H]1O	.	-1.7%	.	.	-8.2%	.
CCOc1cc(-c2sc(Nc3ccccc3)n[n+]2C)ccc1OC	-1.8%	-7.0%	-10.5%	0.7	-0.9%	44.7µM*
CCO/C=C1/C(=O)N(c2ccc(OC)cc2)C(=O)c2ccccc21	0.1%	-22.5%	16.8µM*	-2.9	16.0%	25.1µM*
O=C(N=C1SC2CS(=O)(=O)CC2N1c1ccc(Cl)cc1Cl)C1CC1 (configuration not stated)	-3.8%	14.5%	-3.0%	1.2	23.5%	79.4µM*
Cc1ccc2c(c1)C(=O)C(=O)N2CCCOc1ccccc1C	0.9%	39.8µM*	?	-1.3	-0.3%	-37.8%
COc1cccc(-c2nc3c(c(SCC(=O)Nc4cccc(C)c4C)n2)Cc2c(CO)cnc(C)c2O3)c1	.	12.0%	.	.	.	-18.1%[59 µM]
S=c1[nH]nc(COc2ccccc2)n1/N=C/c1ccncc1	3.1%	4.2%	-14.0%	0.2	10.8%	?
CCCCC/C=C\C[C@@H](O)/C=C/C=C/C=C/[C@@H](O)CCCC(=O)O	.	-15.2%	.	.	2.0%	.
COc1ccc(NC(=S)N(CCN(C)C)C(C)c2ccncc2)cc1Cl (configuration not stated)	0.6%	8.7%	-29.0%	-0.2	-3.1%	.
S=c1[nH]nc(-c2cc(-c3ccccc3)n[nH]2)n1/N=C/C(Br)=C/c1ccccc1	-4.8%	-21.2%	?	-1.3	?	22.4µM*
COc1ccc(-n2cnc3ccccc32)cc1	1.4%	-9.4%	-7.2%	-0.7	2.9%	-1.5%
O=C(CN1CCCN(Cc2cccc(F)c2)S1(=O)=O)Nc1ccc2c(c1)OCCO2	.	10.6%	.	.	.	3.8%[12.7 µM]
CCCCCOC(=O)Nc1nc(=O)n(C2O[C@H](C)[C@@H](O)[C@@H]2O)cc1F (some centres not stated)	.	-1.9%	.	.	12.6%	8.5%[59 µM]
O=c1c(C(c2c(O)nc3n(c2=O)CCS3)c2cccc3ccccc23)c(O)nc2n1CCS2	-0.3%	?	29.9µM*	-0.3	-3.7%	?
CCOC(=O)C1(Cc2ccccc2C)CCCN(Cc2cc(OC)c(O)c(OC)c2)C1 (configuration not stated)	-0.7%	-28.0%	-8.9%	-0.3	-13.0%	44.7µM*
CCC(Cn1nnc2ccccc2c1=O)NC(=O)Nc1ccccc1Cl (configuration not stated)	.	-3.5%	.	.	.	-4.1%[59 µM]
Cc1cc2c(cc1S(=O)(=O)CCC(=O)N1CCC(C)CC1)OCC(=O)N2	.	-0.6%	.	.	.	15.3%[59 µM]
Fc1ccc(C(OCCCc2cnc[nH]2)c2ccc(F)cc2)cc1	.	-8.8%	.	.	.	44.7µM*!
N#Cc1c(N)c(C#N)c(-c2ccc(O)cc2)c2c1CCCC2	-11.0%	11.9%	-6.7%	-3.3	-4.5%	0.3%
CO[C@@H]1COC(=O)[C@H]2CCCN2C(=O)[C@@H](C)COC(=O)CCC[C@H]1C	.	.	.	.	26.1%	.
Cc1ccccc1OCCCCn1c(CCNC(=O)C(C)(C)C)nc2ccccc21	.	-5.0%	.	.	.	-3.4%[59 µM]
O=C(O)c1ccc(CSCc2ccccc2Cl)o1	0.8%	?	21.2µM*	1.3	21.4%	-44.6%
COc1ccc(/C=C/c2ccc3ccccc3[n+]2C)cc1OC	-1.0%	-10.4%	-2.4%	-2.0	-22.6%	35.5µM*
S=c1[nH]c2cc3c(cc2[nH]1)OCCO3	-0.4%	1.4%	-19.6%	-0.1	12.1%	3.55µM*
SMILES	Mm-Cpn inhibitor	VDR inhibitor	PLK1 PBD block	CCT chaperon mod	Sfp inh	G9a inh
Cc1ccc(OCCCCn2ccnc2)c(Cl)c1	-0.8%	8.1%	0.1%	-3.9	1.2%	-15.6%[59 µM]
Cc1cccc(NC(=O)c2cc3c(=O)n(Cc4cccnc4)ccc3nc2C)c1	.	15.3%	.	.	.	3.9%[59 µM]
CCOC(=O)c1ccc(NC(=O)c2c(N3CCCC3=O)c3cc(OC)ccc3n2C)cc1	.	13.5%	.	.	.	-39.0%[59 µM]
COc1ccccc1N1CCN(S(=O)(=O)c2ccc(-c3ccno3)cc2OC)CC1	.	-1.0%	.	.	.	-18.4%[59 µM]
O=C1N[C@@H](Cc2cnc[nH]2)C(=O)N2CCC[C@@H]12	1.7%[15.4 µM]	-17.5%	-10.1%	-0.3	-8.1%	20µM*
CC(/C=C/c1ccco1)=N\NC(=O)c1cccnc1	1.7%	-6.2%	-4.6%	-1.5	56.2µM*	50.1µM*
COc1ccc(C(=O)CSc2ccc(-c3ccc(C)cc3)nn2)cc1	-12.2%	-9.5%	-16.6%	-0.1	3.3%	?
O=c1c(O)c(-c2ccccc2O)oc2cc(O)cc(O)c12	.	3.1%	.	.	7.1%	.
Oc1ccccc1C1=Nc2ncnn2C(c2ccccc2)C1 (configuration not stated)	0.3%	-14.0%	-15.7%	-3.9	0.5%	17.8µM*
Cc1cccc(NC(=O)Cc2nc(-c3c[nH]c(C(=O)N4CCCC4)c3)cs2)c1	-0.5%	-1.5%	-22.6%	-1.5	.	56.2µM*
O=c1[nH]c(/C=C\c2ccccc2F)nc(O)c1[N+](=O)[O-]	-0.7%	?	-6.0%	0.0	17.0%	-1.1%[0.501 µM]
OCC1CCCN(C(=S)Nc2ccc(Nc3ccccc3)cc2)C1 (configuration not stated)	-4.1%	0.0%	-25.0%	0.1	-3.6%	17.8µM*
COc1ccccc1-c1nn2c(C3COc4ccccc4O3)nnc2s1 (configuration not stated)	-19.5%	70.8µM*	11.9µM*	0.5	20µM*	3.55µM*
C=CCN1C(=O)/C(=C2/Sc3ccccc3N2CC)SC1=S	1.2%	-7.0%	-12.0%	-0.7	6.5%	1.2%
CSc1ccc(C(=O)N2CCC(CCC(=O)NC3CC3)CC2)cc1	1.8%	-8.9%	2.8%	0.6	1.4%	13.4%[0.0925 µM]
O=C1c2oc3ccc(Cl)cc3c(=O)c2C(c2cccc(Br)c2)N1CCO (configuration not stated)	0.6%	8.0%	?	-17.0	3.8%	50.1µM*
Cc1cc(N2C(=O)C(O)=C(C(=O)c3cc4ccccc4o3)C2c2cccc(Br)c2)no1 (configuration not stated)	?	?	26.7µM*	0.6	5.0%	8.8%[0.0925 µM]
CCOC(=O)c1cc(-c2ccccc2)nn1CC1CC(c2cccnc2)=NO1 (configuration not stated)	.	-5.8%	1.9%	-1.3	.	.
Cc1ccc(-c2cc(C(=O)NCCCN3CCOCC3)no2)cc1	-0.4%	-6.2%	0.4%	0.7	12.7%	2.8%[12.7 µM]
O=C(NCCc1c[nH]c2ccccc12)/C(=C\c1cccs1)NC(=O)c1ccccc1	1.4%	-5.2%	26.7µM*	-0.3	-1.8%	-14.6%[59 µM]
COc1ccc(C)cc1NC(=O)Nc1cccc(C(=O)O)c1	0.4%	14.0%	-12.0%	-3.1	-8.9%	.
